Screening data from PubChem.
In the library only some 4.2% were active in any assay of this set; here they are far more common.
ClpP mod: qHTS Assay for Activators of ClpP; actives 1.9% (n = 340,000); Potency, µM (doses to about 57.5 µM), for the others: at the highest dose activity change, negative = active; AID 651965, 2013; purified B. subtilis ClpP, FRET peptide cleavage, 20 min; ATP-dependent Clp protease proteolytic subunit (Bacillus subtilis (strain 168)), P80244; active = well fitted falling curve with a large enough effect; inconclusive = small, poorly fitted or top-dose-only effect; inactive = no such curve, though single readings can be large or run the other way; also: potency is read from the fitted curve at half-maximal effect; the source files actives as falling curves though it sought activators and does not explain the sign; nearly all actives have a fitted effect of over 65% in size
Target sequence (P80244 whole entry, looked up): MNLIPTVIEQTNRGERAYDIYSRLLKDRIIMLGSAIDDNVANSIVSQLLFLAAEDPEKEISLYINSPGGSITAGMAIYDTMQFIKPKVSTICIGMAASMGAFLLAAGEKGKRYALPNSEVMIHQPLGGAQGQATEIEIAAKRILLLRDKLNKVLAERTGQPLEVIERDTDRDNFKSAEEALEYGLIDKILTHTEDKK
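ClpP 10 microg/mL final, pH 8 Tris/KCl buffer with BSA, glycerol, Tween-20; compound pinned in; FRET-FV substrate; RT 20 min; Ex320/Em430; ΔFRET vs ADEP 5.8 microM, DMSO, no enzyme.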
Sfp inh: Sfp phosphopantetheinyl transferase inhibition | Q9F4F7 | Biochemical Sfp PPTase activity, qHTS | actives 3.5% (n = 310,000) | Potency, µM, for the others: largest response in the series, negative = inhibition, usual class: inhibitors;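 also: the enzyme is Sfp with the accession as filed and its product quenches rhodamine fluorescence; potency is read from the fitted curve at half-maximal effect; 0% = enzyme reaction without inhibitor and -100% = no enzyme wells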
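Reaction rates are the 30-min fluorescence difference (ex 525, em 598 nm) in wells containing 15 nM Sfp, 5 uM rhodamine-CoA and 12.5 uM BHQ-2-YbbR at pH 7.6 with 10 mM MgCl2.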
uPA surface inh: blocks generation of uPA at the cell surface. cell surface uPA generation assay, qHTS. actives 0.31% (n = 330,000). AID 540303. Potency, µM (doses to about 38.3 µM), for the others: top-dose activity change, negative = inhibition, hits mostly inhibitors; active = well fitted inhibition curve with a large enough effect; inconclusive = small, poorly fitted or top-dose-only effect; inactive = no such curve, though single readings can be large or run the other way; tested in mouse RAW 264.7 cells; also: potency is read from the fitted curve at half-maximal effect; % is scaled to controls: 0 for no effect and ±100 for the full control effect; nearly all actives have a fitted effect of over 55% in size
TCR activator: activators of T cell receptors. primary human leukocytes, anti-CD3, IL-2 HTRF, 48 h. Potency, µM (doses to about 9.22 µM), for inactives: at the highest dose activation of IL-2 secretion, most hits filed as activators. 330,000 tested, under 10 active. AID 504894; also: % of control where 0% means no effect
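1) Mix primary human leukocytes, a-CD3 beads and compound. 2) Incubate 48 hr. 3) Add HTRF IL-2 reagents (a-IL-2-K, a-IL-2-d2).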
* hit, by the source's call; ? = inconclusive; . = no result given; [ ] = another dose, or the depositor's remark. Unless noted, calls follow the shape of the dose curve; as a rule, active = well fitted curve in the direction sought with a large enough effect; inconclusive = small, poorly fitted or top-dose-only effect, or another doubt; inactive = no such curve, though single readings can be large; an effect the other way counts as inactive or inconclusive.

SMILES | ClpP mod | Sfp inh | uPA surface inh | TCR activator
CC1=C(C(N)=O)C(c2ccc(C)cc2)n2nc(SCc3ccccc3F)nc2N1 (stereo not drawn) | -3% | . | . | .
OC(CN1CCOCC1)c1ccccc1 (stereo not drawn) | 1% | . | . | .
COC(=O)COc1ccc(C2Nc3c(Cl)ccc(C(=O)O)c3C3C=CCC32)cc1 (stereo not drawn) | . | 10µM* | -2% | -1%
Cc1cccc(N=C2NC(=O)/C(=C/C=C/c3ccco3)S2)c1C | -27% | 40µM* | -6% | 1%[46.1 µM]
O=C(CSc1nc(-c2ccccc2)cc(C(F)(F)F)n1)NCc1cccs1 | 3% | -19% | -2% | 0%[46.1 µM]
CCC(CC)C(=O)Nc1ccc2nc(SCC(=O)N3CCc4ccccc43)sc2c1 | -1% | . | . | .
Cc1nnnn1/C(=C\c1ccccc1)C(=O)OCC(=O)Nc1cccc(S(=O)(=O)N(C)C)c1 | 0% | . | 8.9µM* | 0%
CC(C)Nc1nc(Cl)nc(N(C#N)CN2C(=O)c3ccccc3C2=O)n1 | -3% | -11% | -13% | 2%[46.1 µM]
CCn1cc(C(=O)NC(=S)Nc2sc3c(c2C(=O)OC)CCCCCC3)cn1 | 2% | 35µM* | -1% | 0%[46.1 µM]
COc1ccc(Br)cc1CNC(=O)c1cc2n(n1)CCCN(Cc1ccc(C)cc1)C2=O | 1% | . | . | .
CCC(c1nnnn1CC1CCCO1)N(CCN1CCOCC1)Cc1cc2cc(C)ccc2[nH]c1=O (stereo not drawn) | ? | 45µM* | -3% | 5%
Cc1nc2c(-c3ccc(F)cc3)cnn2c(N)c1-c1ccccc1 | 4% | 7% | 3.2µM* | -2%
CCOC(=O)C1CCN(C(=O)CC(NS(=O)(=O)c2ccc(OC)cc2)C(C)C)CC1 (stereo not drawn) | 32µM* | -8% | 3% | 8%
Cc1nn2c(=S)[nH]nc2[nH]c1=O | . | 13µM* | 4% | 13%
O=C(CCn1c(=O)c2cccn2c2cccnc21)NCc1ccccc1F | -14% | . | . | .
Cc1c(CCO)c(=O)n(-c2ccccc2)n1S(=O)(=O)c1c(Cl)cc(Cl)cc1Cl | 0% | 71µM* | 1% | 1%
O=C1CSC(c2nn(-c3ccccc3)cc2-c2cc3ccccc3oc2=O)N1Cc1ccco1 (stereo not drawn) | 35µM* | -4% | -20% | -7%
COCCCNCCOc1ccccc1-c1ccccc1 | -1% | -11% | -1% | 5%[46.1 µM]
CCOC(=O)C(CC)Sc1c(CC)cnc2c1c(=O)n(C)c(=O)n2C (stereo not drawn) | 1% | . | . | .
CCC(=O)Nc1ccc(C(=O)CSc2nnc(-c3ccc(O)cc3)n2CC2CCCO2)cc1 (stereo not drawn) | -1% | 79µM* | . | -3%
COc1ccccc1NC(=O)c1cc(Cl)ccc1NC(=O)c1ccco1 | 93% | 6% | -7% | 23%
COc1ccc(OCc2ccc(-c3nc(C#N)c(N4CCCCC4)o3)o2)cc1 | 28µM* | . | . | .
O=C(O)c1ccc(Cl)c2c1C1C=CCC1C(c1ccccn1)N2 (stereo not drawn) | . | 3.5µM* | . | .
Cc1cc2n(n1)CCC(=O)N2Cc1ccc(C(=O)Nc2cc(Cl)ccc2C)cc1 | -3% | . | . | .
O=C(NCCC1=CCCCC1)c1ccc2c(c1)sc1nc(-c3ccc(F)cc3)cn12 | -20% | . | . | .
SMILES | ClpP mod | Sfp inh | uPA surface inh | TCR activator
O=C(NCCc1ccc(Cl)cc1)c1ccc2c(c1)OCCO2 | -1% | 2% | ? | -5%
CCn1c(C)nc2cc(C(=O)NNS(=O)(=O)c3ccccc3F)ccc21 | 3.2µM* | 13% | 0% | 3%
CN(C)/C=C1/NC(=S)NC1=O | . | 79µM* | 5% | -12%
CCn1cnc2c(=O)oc3ccc(S(=O)(=O)Nc4ccc(OC)cc4)cc3c21 | 0% | . | . | .
Cc1cc2cc(CN(Cc3nnnn3C3CCCCC3)CC3CCCO3)c(=O)[nH]c2cc1C (stereo not drawn) | ? | 50µM* | 11% | .
COCc1cc(=O)n2[nH]c(-c3ccccc3)cc2n1 | 25µM* | -18% | 1% | 3%
COc1ccccc1CCNC(=O)C(=O)NCC(c1cccnc1)N1CCN(c2ccccc2)CC1 (stereo not drawn) | 0% | . | . | .
CCOC(=O)c1ccc(N2CCN(c3ccccc3F)CC2)c(NC(=O)Nc2cccc(OC)c2)c1 | 25µM* | 20% | 1% | 0%[46.1 µM]
O=C1OC(c2ccc(Cl)cc2)=N/C1=C\C=C\c1ccco1 | 3% | 45µM* | 17% | -1%
CN1CCN(c2oc(-c3ccc(OCc4ccc(Cl)cc4)cc3)nc2C#N)CC1 | -22% | . | . | .
CC1CCN(C(=O)C(C)OC(=O)c2ccc(S(C)(=O)=O)c([N+](=O)[O-])c2)CC1 (stereo not drawn) | -1% | . | . | .
CC(C)(C)c1ccc(OCC(=O)N/N=C/c2ccc(N3CCOCC3)cc2)cc1 | 35µM* | 14% | -2% | -5%[46.1 µM]
COc1ccc2nc(C)cc(SCC(=O)O)c2c1 | -28% | 6% | -5% | -6%
CC(C)Oc1ccc(CNC(=O)c2ccc(CS(=O)c3cccc(Cl)c3)o2)cc1 (stereo not drawn) | 1% | . | . | .
COC(=O)[C@@]1(C(C)C)N=C(c2cc(OC)c(OC)c(OC)c2)[C@]2(O1)C(=O)Nc1ccccc12 | -1% | . | . | .
Cc1cc(NC(=O)C2CCCN(S(=O)(=O)c3cn(C)cn3)C2)ccc1Br (stereo not drawn) | 1% | . | . | .
O=C(c1cnc(N2CCCCC2)c2ccccc12)N1CCN(c2cccc(Cl)c2)CC1 | 28µM* | . | . | .
O=C(CNc1ccc(Br)cc1)c1ccc(O)cc1 | . | 40µM* | -2% | 4%
Cc1ccc(-c2nnc3sc(C4COc5ccccc5O4)nn23)cc1 (stereo not drawn) | 0% | 1% | . | .
O=C(CCSc1nnc2ccccn12)Nc1ccc(F)cc1 | 28µM* | 34% | 14% | .
O=C1CS/C(=N/N=C/c2ccccc2)N1Cc1ccco1 | -1% | ? | 5% | 0%
CC(C)(C)c1ccc(C(=O)NC(=S)NCc2ccco2)cc1 | 1% | 6% | 10% | 7%
COc1ccc(-c2cc(C3C4C=CCC(C)C4C(=O)N3Cc3ccccc3)ccc2F)cc1 (stereo not drawn) | . | -19% | . | .
O=C(COc1ccccc1)Nc1nnc2n1CCS2 | 0% | . | . | .
O=C(Oc1ccc(Cl)c2cccnc12)N1CCOCC1 | 32µM* | 7% | 2% | 4%
SMILES | ClpP mod | Sfp inh | uPA surface inh | TCR activator
CCCS(=O)(=O)NC(=O)C1(C)CCN(C(=O)c2cccc(C)c2C)C1 (stereo not drawn) | 0% | . | . | .
CC(=O)Sc1nc(-c2ccccc2)[nH]c1S(=O)(=O)c1ccc(C)cc1 | . | 2.5µM* | 3% | -2%
IC(I)I | . | 45µM* | . | .
O=C(CCCC(=O)N/N=C\c1ccccn1)N/N=C\c1ccccn1 | -16% | 40µM* | 2% | 8%[46.1 µM]
NS(=O)(=O)c1ccc(NC(=S)NCc2cccs2)cc1 | . | 20µM* | 0% | -2%
Cc1cccc(C)c1N1CCN(C(c2cc3ccccc3o2)c2nnnn2C(C)(C)C)CC1 (stereo not drawn) | -1% | . | . | .
Cc1ccc(C2=NOC(=O)/C2=C\c2ccccc2)cc1 | 1% | . | 14% | 1%
O=C(CCN1C(=O)/C(=C/c2ccc(Cl)cc2)SC1=S)Nc1cccc(C(=O)O)c1 | 0% | -1% | 5% | -5%
CC(C)(C)CC(C)(C)N=C1Nc2cc(Cl)c(Cl)cc2N[C@]12C[C@H]1CCCC(=O)N3CC[C@@H](C2)[C@@H]13 | -4% | . | . | .
